# In PubChem BioAssay (NCATS):
# Results filed as inconclusive are left out. Entries that show only a call come without a potency. The source made the active and inactive calls. Unless noted, the call rests on the fitted dose curve; in most records, active means well fitted curve in the direction sought with a large enough effect; inconclusive means small, poorly fitted or top-dose-only effect, or another doubt; inactive means no such curve, though single readings can be large; an effect the other way counts as inactive or inconclusive.
# How the values were obtained:
# [1] = target: Metallo-beta-lactamase type 2 (Klebsiella pneumoniae) (UniProt C7C422); test: qHTS to identify inhibitors of the New Delhi Metallo-beta-lactamase (NDM): assay validation screen against the NCATS LOPAC Collection (AID 1794843)
# How it was run: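 Absorbance at 485 nm from nitrocefin turnover (50 uM solution added), read at plateau, gives the read-out. Compounds in DMSO were incubated first with 2 nM final NDM-1 in pH 7.0 HEPES buffer containing 1 uM ZnSO4 and 0.01% Tween20.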
# [2] = target: Glutathione peroxidase 1 (Homo sapiens) (UniProt P07203); test: Primary qHTS Assay for Inhibitors of Recombinant Selenoprotein Glutathione Peroxidase 1 (GPX1) (AID 1845191); further: nearly all actives have a fitted effect of over 65% in size
# How it was run: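 GR-coupled readout: NADPH consumption tracked by fluorescence, ex 340/em 450 nm, at t=0 and after 15 min at RT. Final mix 10 nM GPX1, 1 mM GSH, 0.5 mM CHP, 0.5 mM NADPH, 100 nM GR, 0.01% BSA, following 30 min enzyme–compound preincubation.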
# [3] = target: Phospholipid hydroperoxide glutathione peroxidase GPX4 (Homo sapiens) (UniProt P36969); test: Primary qHTS Assay for Inhibitors of Recombinant Selenoprotein Glutathione Peroxidase 4 (GPX4) (AID 1845192); conditions: outcome: dose series up to 50 µM unless noted; further: nearly all actives have a fitted effect of over 65% in size
# How it was run: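 Steps: GPX4 plus compound, 30 min RT; add GR/GSH/NADPH master mix; start with cumene hydroperoxide; read 340/450 nm fluorescence at 0 and 15 min. Finals were 200 nM GPX4, 1 mM GSH, 0.5 mM CHP, 0.5 mM NADPH, 100 nM GR.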
# [4] = target: Rap guanine nucleotide exchange factor 3 (Homo sapiens) (UniProt O95398); test: Confirmatory qHTS for antagonist of cAMP-regulated guanine nucleotide exchange factor 3 (EPAC1) (AID 1645880); further: nearly all actives have a fitted effect of over 55% in size
# How it was run: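 Released BODIPY-GDP fluoresces less than Rap1-bound BODIPY-GDP; the signal is followed at 480/540 nm at 5-min intervals over 30 min, after 5 min at room temperature. Reactions contain 100 nM EPAC1, 250 nM RAP1B-BODIPY-GDP and 50 uM GDP; results are normalized to ATA and DMSO.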
# [5] = target: Rap guanine nucleotide exchange factor 3 (Homo sapiens) (UniProt O95398); test: Confirmatory qHTS for agonist of cAMP-regulated guanine nucleotide exchange factor 3 (EPAC1) (AID 1645881);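 further: EPAC1 catalysed release of BODIPY-GDP from Rap1B seen as fluorescence loss; nearly all actives have a fitted effect of over 75% in size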
# [6] = target: Rap guanine nucleotide exchange factor 4 (Homo sapiens) (UniProt Q8WZA2); test: Confirmatory qHTS for agonist of cAMP-regulated guanine nucleotide exchange factor 4 (EPAC2) (AID 1645884);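 further: nucleotide exchange releases bodipy-GDP from Rap1 and this lowers its fluorescence; nearly all actives have a fitted effect of over 65% in size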
# [7] = target: Rap guanine nucleotide exchange factor 4 (Homo sapiens) (UniProt Q8WZA2); test: Confirmatory qHTS for antagonist of cAMP-regulated guanine nucleotide exchange factor 4 (EPAC2) (AID 1645885); further: nearly all actives have a fitted effect of over 25% in size; further: potency means the concentration at half of the fitted maximal effect
# [8] = target: Catechol O-methyltransferase (Homo sapiens) (UniProt P21964); test: Confirmatory Screen for Target Class Profiling of Small Molecule Inhibitors of Methyltransferases (AID 1745852; calls by dose curve); conditions: MTase-Glo luminescence, SAH detection, recombinant enzyme; measured here: COMT max response; stronger effect = lower value
# [9] = target: Guanidinoacetate N-methyltransferase (Homo sapiens) (UniProt Q14353); test: as above; conditions: MTase-Glo luminescence, SAH detection, recombinant enzyme; at 57.3 µM (top of the series)
# [10] = target: Nicotinamide N-methyltransferase (Homo sapiens) (UniProt P40261); test: as above; conditions: MTase-Glo luminescence, SAH detection, recombinant enzyme; measured here: NNMT max response; stronger effect = lower value
# [11] = target: Phenylethanolamine N-methyltransferase (Homo sapiens) (UniProt P11086); test: as above; conditions: MTase-Glo luminescence, SAH detection, recombinant enzyme; measured here: PNMT max response; stronger effect = lower value
# [12] = target: Rap guanine nucleotide exchange factor 3 (Homo sapiens) (UniProt O95398); test: Counterscreen qHTS for antagonist of cAMP-regulated guanine nucleotide exchange factor 3 (EPAC1) (AID 1645888)
# How it was run: (§1)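 Rap1B–BODIPY-GDP (250 nM) with 50 uM GDP; compounds pin-transferred to 9.74 nM–152 uM final (activator) or from 7.32 nM upwards (inhibitor). Fluorescence Ex/Em 480/540 nm read at 5 and 30 min, then after adding cAMP or buffer, at room temperature.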
# [13] = target: Rap guanine nucleotide exchange factor 3 (Homo sapiens) (UniProt O95398); test: Counterscreen qHTS for agonist of cAMP-regulated guanine nucleotide exchange factor 3 (EPAC1) (AID 1645889); further: nearly all actives have a fitted effect of over 40% in size
# How it was run: as §1
# [14] = NCATS anti-infectives library activity on HEK293 viability as a counter-qHTS vs the C. elegans viability qHTS (AID 1745854);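 further: HEK293 cells exposed to compounds for 24 hr before the viability read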
# How it was run: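 Counter-screen for cytotoxicity: HEK293, 24 hr, 37C, compounds up to 41.7 uM final (a dilution series, 1:5). Readout CellTiter-Glo luminescence, 10 min RT. Digitonin control, 83.3 uM final.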
# Sequence of Phenylethanolamine N-methyltransferase (Homo sapiens) (P11086 whole entry, looked up): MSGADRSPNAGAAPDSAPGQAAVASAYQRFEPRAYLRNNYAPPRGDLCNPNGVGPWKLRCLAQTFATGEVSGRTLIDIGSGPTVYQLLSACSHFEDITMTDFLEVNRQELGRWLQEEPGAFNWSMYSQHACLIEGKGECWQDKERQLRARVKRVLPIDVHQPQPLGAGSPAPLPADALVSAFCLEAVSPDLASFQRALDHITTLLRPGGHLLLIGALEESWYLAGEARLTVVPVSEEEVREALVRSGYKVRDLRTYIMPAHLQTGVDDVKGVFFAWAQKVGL
# Sequence of Nicotinamide N-methyltransferase (Homo sapiens) (P40261 whole entry, looked up): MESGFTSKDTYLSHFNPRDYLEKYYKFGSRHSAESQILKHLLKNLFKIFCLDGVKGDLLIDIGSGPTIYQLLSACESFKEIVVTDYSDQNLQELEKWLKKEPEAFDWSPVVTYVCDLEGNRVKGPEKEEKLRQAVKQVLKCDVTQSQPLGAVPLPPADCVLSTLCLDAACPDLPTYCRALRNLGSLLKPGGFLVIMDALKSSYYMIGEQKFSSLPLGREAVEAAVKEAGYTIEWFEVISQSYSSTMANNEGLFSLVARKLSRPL
# Sequence of Rap guanine nucleotide exchange factor 3 (Homo sapiens) (O95398 whole entry, looked up): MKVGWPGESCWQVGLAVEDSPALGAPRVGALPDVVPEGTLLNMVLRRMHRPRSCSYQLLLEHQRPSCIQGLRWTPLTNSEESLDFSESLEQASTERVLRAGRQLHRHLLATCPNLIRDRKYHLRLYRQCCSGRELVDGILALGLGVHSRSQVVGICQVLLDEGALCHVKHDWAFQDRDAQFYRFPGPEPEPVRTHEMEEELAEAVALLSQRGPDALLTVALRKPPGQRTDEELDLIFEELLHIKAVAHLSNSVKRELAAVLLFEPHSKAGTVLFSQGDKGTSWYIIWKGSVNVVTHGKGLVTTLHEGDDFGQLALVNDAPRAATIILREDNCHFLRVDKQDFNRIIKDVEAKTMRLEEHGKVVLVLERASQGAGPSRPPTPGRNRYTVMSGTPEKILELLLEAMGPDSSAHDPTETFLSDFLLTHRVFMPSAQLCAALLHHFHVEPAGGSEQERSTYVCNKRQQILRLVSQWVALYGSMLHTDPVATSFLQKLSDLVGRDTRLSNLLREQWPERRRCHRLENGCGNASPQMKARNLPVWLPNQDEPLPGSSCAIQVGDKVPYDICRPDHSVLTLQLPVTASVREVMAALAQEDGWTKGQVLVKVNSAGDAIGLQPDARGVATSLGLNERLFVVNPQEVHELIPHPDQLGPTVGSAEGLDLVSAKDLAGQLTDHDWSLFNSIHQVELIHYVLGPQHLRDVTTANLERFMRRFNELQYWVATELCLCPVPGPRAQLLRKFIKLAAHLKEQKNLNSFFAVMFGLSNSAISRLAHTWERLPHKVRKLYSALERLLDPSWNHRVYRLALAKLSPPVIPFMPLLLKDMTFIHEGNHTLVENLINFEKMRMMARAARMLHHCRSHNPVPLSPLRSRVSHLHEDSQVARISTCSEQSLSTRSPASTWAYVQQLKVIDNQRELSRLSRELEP
# Sequence of Catechol O-methyltransferase (Homo sapiens) (P21964 whole entry, looked up): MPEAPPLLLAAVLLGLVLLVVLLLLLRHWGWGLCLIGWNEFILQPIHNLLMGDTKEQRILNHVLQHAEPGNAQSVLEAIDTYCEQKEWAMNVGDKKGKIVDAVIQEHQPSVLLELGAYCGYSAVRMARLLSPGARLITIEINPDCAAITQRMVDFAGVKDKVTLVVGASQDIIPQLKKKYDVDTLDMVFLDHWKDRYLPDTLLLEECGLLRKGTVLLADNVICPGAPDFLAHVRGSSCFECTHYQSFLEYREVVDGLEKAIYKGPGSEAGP
# Sequence of Phospholipid hydroperoxide glutathione peroxidase GPX4 (Homo sapiens) (P36969 whole entry, looked up): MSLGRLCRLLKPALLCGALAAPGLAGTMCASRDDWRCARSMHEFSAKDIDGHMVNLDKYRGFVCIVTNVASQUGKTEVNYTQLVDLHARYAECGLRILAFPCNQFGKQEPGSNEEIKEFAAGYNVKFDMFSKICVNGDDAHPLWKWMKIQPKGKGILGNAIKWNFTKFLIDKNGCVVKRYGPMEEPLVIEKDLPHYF
# Sequence of Glutathione peroxidase 1 (Homo sapiens) (P07203 whole entry, looked up): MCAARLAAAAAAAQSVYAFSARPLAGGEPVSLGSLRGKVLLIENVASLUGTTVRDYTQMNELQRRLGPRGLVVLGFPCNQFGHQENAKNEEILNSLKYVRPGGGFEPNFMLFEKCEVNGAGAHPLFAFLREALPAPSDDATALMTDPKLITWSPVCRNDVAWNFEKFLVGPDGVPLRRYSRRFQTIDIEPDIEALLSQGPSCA
# Sequence of Metallo-beta-lactamase type 2 (Klebsiella pneumoniae) (C7C422 whole entry, looked up): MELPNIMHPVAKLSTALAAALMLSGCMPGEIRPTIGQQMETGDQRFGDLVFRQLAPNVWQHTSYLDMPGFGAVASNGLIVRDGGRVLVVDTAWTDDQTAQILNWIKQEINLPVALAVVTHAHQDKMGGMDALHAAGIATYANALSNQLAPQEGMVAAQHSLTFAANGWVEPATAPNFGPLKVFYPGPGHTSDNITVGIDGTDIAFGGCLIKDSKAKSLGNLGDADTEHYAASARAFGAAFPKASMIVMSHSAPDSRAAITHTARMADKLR
# Sequence of Rap guanine nucleotide exchange factor 4 (Homo sapiens) (Q8WZA2 whole entry, looked up): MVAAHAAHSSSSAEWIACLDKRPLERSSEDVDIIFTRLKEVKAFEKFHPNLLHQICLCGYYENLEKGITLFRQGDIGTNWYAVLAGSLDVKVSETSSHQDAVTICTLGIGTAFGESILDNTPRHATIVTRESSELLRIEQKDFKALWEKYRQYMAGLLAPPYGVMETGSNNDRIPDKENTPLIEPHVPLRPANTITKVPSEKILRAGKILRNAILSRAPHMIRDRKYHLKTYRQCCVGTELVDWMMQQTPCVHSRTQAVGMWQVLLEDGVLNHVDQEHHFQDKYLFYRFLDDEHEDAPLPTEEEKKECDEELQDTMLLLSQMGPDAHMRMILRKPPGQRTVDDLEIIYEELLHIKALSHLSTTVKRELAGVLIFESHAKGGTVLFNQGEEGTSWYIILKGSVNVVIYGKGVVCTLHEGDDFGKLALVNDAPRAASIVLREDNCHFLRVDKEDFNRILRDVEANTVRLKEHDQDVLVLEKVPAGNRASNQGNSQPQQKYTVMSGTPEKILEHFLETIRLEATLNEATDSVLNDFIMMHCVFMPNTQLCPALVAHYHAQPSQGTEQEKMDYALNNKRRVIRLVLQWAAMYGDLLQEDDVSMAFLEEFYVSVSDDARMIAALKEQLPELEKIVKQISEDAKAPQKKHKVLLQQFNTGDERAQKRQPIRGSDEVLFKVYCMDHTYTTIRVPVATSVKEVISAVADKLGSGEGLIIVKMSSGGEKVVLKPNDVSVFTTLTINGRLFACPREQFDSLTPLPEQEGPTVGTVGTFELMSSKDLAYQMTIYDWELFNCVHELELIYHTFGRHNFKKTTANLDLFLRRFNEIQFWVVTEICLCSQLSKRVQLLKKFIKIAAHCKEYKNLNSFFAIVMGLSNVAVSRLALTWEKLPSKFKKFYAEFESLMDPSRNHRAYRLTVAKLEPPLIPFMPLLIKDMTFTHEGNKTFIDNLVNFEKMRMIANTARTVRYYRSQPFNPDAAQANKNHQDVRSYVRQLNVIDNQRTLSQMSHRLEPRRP
smiles,measurement,setting,value
OC(CCN1CCCCC1)(c1ccccc1)C1CCCCC1 (stereo unspecified),Potency,[1],inactive
same,Potency,[2],inactive
same,outcome,[3],inactive
Fc1ccc(C(c2ccc(F)cc2)N2CCN(C/C=C/c3ccccc3)CC2)cc1,Potency,[1],inactive
same,Potency,[2],inactive
same,outcome,[3],inactive
COCCCC/C(=N\OCCN)c1ccc(C(F)(F)F)cc1,Potency,[2],inactive
same,outcome,[3],inactive
COC(=O)C1=C(C)NC(C)=C(C(=O)OC(C)(C)CN(C)CCC(c2ccccc2)c2ccccc2)C1c1cccc([N+](=O)[O-])c1 (stereo unspecified),Potency,[1],inactive
same,Potency,[2],inactive
same,outcome,[3],inactive
CCCOc1ccccc1-c1nc2n[nH]nc2c(=O)[nH]1,Potency,[1],inactive
same,Potency,[2],inactive
same,outcome,[3],inactive
CC(C)(C)NCC(O)c1cc(O)cc(O)c1 (stereo unspecified),Potency,[1],inactive
same,Potency,[2],inactive
same,outcome,[3],inactive
C[N+](C)(C)CCOC(N)=O,Potency,[1],inactive
same,outcome,[3],inactive
O=C(CCCN1CCC(O)(c2cccc(C(F)(F)F)c2)CC1)c1ccc(F)cc1,Potency,[2],inactive
same,outcome,[3],inactive
CCOC(=O)C1=C(C)NC(C)=C(C(=O)OC)C1c1cccc([N+](=O)[O-])c1 (stereo unspecified),outcome,[4],inactive
same,Potency,[5],inactive
same,Potency,[1],inactive
same,Potency,[2],inactive
same,outcome,[3],inactive
CCCCNc1c(C(=O)OCC)c(C)nc2c1cnn2CC,Potency,[2],inactive
same,outcome,[3],inactive
Cc1nc2sccn2c(=O)c1CCN1CCC(=C(c2ccc(F)cc2)c2ccc(F)cc2)CC1,outcome,[4],inactive
same,Potency,[5],inactive
same,Potency,[6],inactive
same,Potency,[7],44.1 µM (active)
same,Potency,[2],inactive
same,outcome,[3],inactive
Cc1ccc(Cl)c(Nc2ccccc2C(=O)O)c1Cl,Potency,[1],inactive
same,Potency,[2],inactive
same,outcome,[3],inactive
COc1ccc2c(c1OC)C(=O)O[C@@H]2[C@H]1c2c(cc3c(c2OC)OCO3)CCN1C,Potency,[1],inactive
same,Potency,[2],inactive
same,outcome,[3],inactive
COC(=O)[C@@H](N)Cc1ccc(O)c(O)c1,activity,[8],134%
same,"activity change, negative = inhibition",[9],1.23%
same,activity,[10],4.06%
same,activity,[11],5.34%
same,Potency,[1],inactive
same,Potency,[2],inactive
same,outcome,[3],inactive
CN1CCN(CC(=O)N2c3ccccc3C(=O)Nc3cccnc32)CC1,Potency,[2],inactive
same,outcome,[3],inactive [at 4.52 µM]
CCc1c(C)[nH]c2c1C(=O)C(CN1CCOCC1)CC2 (stereo unspecified),activity,[8],6.21%
same,"activity change, negative = inhibition",[9],-2.7%
same,activity,[10],-7.58%
same,activity,[11],4.21%
same,Potency,[1],inactive
same,outcome,[3],inactive
CCC(=O)c1ccc2c(c1)N(CCCN(C)C)c1ccccc1S2,activity,[8],6.41%
same,"activity change, negative = inhibition",[9],4.3%
same,activity,[10],-51.8%
same,activity,[11],-2.93%
same,Potency,[1],inactive
same,outcome,[3],inactive
CNCCC(Oc1ccccc1OC)c1ccccc1 (stereo unspecified),Potency,[1],inactive
same,Potency,[2],inactive
same,outcome,[3],inactive
COc1cc(Cc2cnc(N)nc2N)cc(OC)c1OC,outcome,[4],inactive
same,Potency,[5],inactive
same,Potency,[6],inactive
same,Potency,[7],inactive
same,outcome,[12],inactive
same,outcome,[13],inactive
same,outcome,[14],inactive
same,Potency,[1],inactive
same,outcome,[3],inactive
CCN(CC)CCCN(c1ccccc1)C1Cc2ccccc2C1,Potency,[2],inactive
same,outcome,[3],inactive
NC(N)=N/N=C/c1c(Cl)cccc1Cl,activity,[8],-0.724%
same,"activity change, negative = inhibition",[9],0.25%
same,activity,[10],-52.2%
same,activity,[11],-1.71%
same,Potency,[1],inactive
same,Potency,[2],inactive
same,outcome,[3],inactive
NC1=NCC2c3ccccc3Cc3ccccc3N12 (stereo unspecified),activity,[8],-1.67%
same,"activity change, negative = inhibition",[9],4.05%
same,activity,[10],-14.5%
same,activity,[11],-3.06%
same,Potency,[1],inactive
same,Potency,[2],inactive
same,outcome,[3],inactive
NC(N)=NC(=O)Cc1c(Cl)cccc1Cl,Potency,[2],inactive
same,outcome,[3],inactive
